Results from PubChem BioAssay AID1159580 (chemical genetic matrix, 2015).
Where “and” joins values, the source holds several entries; their conditions need not be identical. Equal entries are not always repeated. The campaign covered roughly 5,500 compounds. About 2,000 (36%) were called active. Inconclusive results (about 18%) are left out. No stated cut-off is given here; in the data, active means normalized growth mostly below about 0.91 (no sharp cut-off); inconclusive means no clear call, values can overlap the other calls; inactive means mostly above about 0.92. This is one part of the list.

Experiment: chemical genetic growth profiling, strain panel (AID 1159580);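 further: tested at 20 µM; growth read once vehicle control cultures reached saturation at 30 °C; 1 = growth at the plate median or of vehicle wells; lower values mean less growth of the strain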
Conditions: growth OD

Measured: normalized growth

O=c1ccn([C@@H]2O[C@H](COP(=O)(O)OP(=O)(O)OP(=O)(O)O)[C@@H](O)[C@H]2O)c(=O)[nH]1
inactive: S. cerevisiae deletion strains, locus YBR021W, strain FUR4, active compounds read low 1.06 | S. cerevisiae deletion strains, locus YBR229C, strain ROT2, active compounds read low 1.02 | S. cerevisiae deletion strains, locus YCL029C, strain bik1, active compounds read low 0.999 | S. cerevisiae deletion strains, locus YDL035C, strain GPR1, active compounds read low 1.02 | S. cerevisiae deletion strains, locus YDL074C, strain BRE1, active compounds read low 1.04 | S. cerevisiae deletion strains, locus YDL101C, strain DUN1, active compounds read low 1.02 | S. cerevisiae deletion strains, locus YDL185W, strain tfp1, active compounds read low 0.974 | S. cerevisiae deletion strains, locus YDL192W, strain arf1, active compounds read low 0.991 | S. cerevisiae deletion strains, locus YDR101C, strain arx1, active compounds read low 1.03 | S. cerevisiae deletion strains, locus YDR150W, strain NUM1, active compounds read low 1.02 | S. cerevisiae deletion strains, locus YDR162C, strain NBP2, active compounds read low 1.01 | S. cerevisiae deletion strains, locus YDR318W, strain mcm21, active compounds read low 1 | S. cerevisiae deletion strains, locus YDR388W, active compounds read low 0.988 | S. cerevisiae deletion strains, locus YDR502C, strain sam2, active compounds read low 0.993 | S. cerevisiae deletion strains, locus YEL061C, strain CIN8, active compounds read low 1.01 | S. cerevisiae deletion strains, locus YER110C, active compounds read low 0.954 | S. cerevisiae deletion strains, locus YER155C, strain BEM2, active compounds read low 1.02 | S. cerevisiae deletion strains, locus YER167W, strain BCK2, active compounds read low 1.02 | S. cerevisiae deletion strains, locus YGL078C, strain dbp3, active compounds read low 0.984 | S. cerevisiae deletion strains, locus YGL086W, strain mad1, active compounds read low 0.996 | S. cerevisiae deletion strains, locus YGL248W, strain PDE1, active compounds read low 1.02 | S. cerevisiae deletion strains, locus YGR078C, strain PAC10, active compounds read low 1.02 | S. cerevisiae deletion strains, locus YGR135W, strain pre9, active compounds read low 0.946 | S. cerevisiae deletion strains, locus YGR252W, strain gcn5, active compounds read low 0.975 | S. cerevisiae deletion strains, locus YHR030C, strain SLT2, active compounds read low 1.01 and 1.04 | S. cerevisiae deletion strains, locus YHR079C, strain IRE1 (second series), active compounds read low 1 | S. cerevisiae deletion strains, locus YHR079C, strain IRE1, active compounds read low 1.04 | S. cerevisiae deletion strains, locus YHR094C, strain hxt1, active compounds read low 0.996 | S. cerevisiae deletion strains, locus YHR129C, strain ARP1, active compounds read low 1.02 | S. cerevisiae deletion strains, locus YHR200W, strain rpn10, active compounds read low 1 | S. cerevisiae deletion strains, locus YIL066C, strain RNR3, active compounds read low 1.03 | S. cerevisiae deletion strains, locus YIL073C, strain SPO22, active compounds read low 0.962 | S. cerevisiae deletion strains, locus YIL125W, strain kgd1, active compounds read low 1.01 | S. cerevisiae deletion strains, locus YIR030C, strain dcg1, active compounds read low 0.996 | S. cerevisiae deletion strains, locus YJL095W, strain BCK1, active compounds read low 1.04 | S. cerevisiae deletion strains, locus YJL134W, strain LCB3, active compounds read low 1.01 | S. cerevisiae deletion strains, locus YJL168C, strain set2, active compounds read low 0.98 | S. cerevisiae deletion strains, locus YJL187C, strain SWE1 (second series), active compounds read low 1.03 | S. cerevisiae deletion strains, locus YJR043C, strain POL32, active compounds read low 1.04 | S. cerevisiae deletion strains, locus YJR066W, strain TOR1, active compounds read low 1.01 | S. cerevisiae deletion strains, locus YJR075W, strain HOC1, active compounds read low 1 | S. cerevisiae deletion strains, locus YKL009W, strain mrt4, active compounds read low 0.979 | S. cerevisiae deletion strains, locus YKL068W, active compounds read low 1.02 | S. cerevisiae deletion strains, locus YKL085W, strain MDH1 (second series), active compounds read low 1.01 | S. cerevisiae deletion strains, locus YKL085W, strain MDH1, active compounds read low 1.01 | S. cerevisiae deletion strains, locus YKR001C, strain vps1, active compounds read low 0.99 | S. cerevisiae deletion strains, locus YLR039C, strain RIC1, active compounds read low 1.04 | S. cerevisiae deletion strains, locus YLR058C, strain SHM2, active compounds read low 1.01 | S. cerevisiae deletion strains, locus YLR102C, strain apc9, active compounds read low 1 | S. cerevisiae deletion strains, locus YLR113W, strain HOG1, active compounds read low 1.05 | S. cerevisiae deletion strains, locus YLR262C, strain YPT6, active compounds read low 1.03 | S. cerevisiae deletion strains, locus YLR268W, strain sec22, active compounds read low 0.988 | S. cerevisiae deletion strains, locus YLR330W, strain CHS5, active compounds read low 1.01 | S. cerevisiae deletion strains, locus YLR342W, strain FKS1 (second series), active compounds read low 1.03 | S. cerevisiae deletion strains, locus YLR371W, strain rom2, active compounds read low 0.998 | S. cerevisiae deletion strains, locus YLR418C, strain cdc73, active compounds read low 0.976 | S. cerevisiae deletion strains, locus YML016C, strain PPZ1, active compounds read low 1.01 | S. cerevisiae deletion strains, locus YML032C, strain rad52, active compounds read low 0.972 | S. cerevisiae deletion strains, locus YML124C, strain tub3, active compounds read low 0.995 | S. cerevisiae deletion strains, locus YMR078C, strain ctf18, active compounds read low 1 | S. cerevisiae deletion strains, locus YMR223W, strain ubp8, active compounds read low 0.977 | S. cerevisiae deletion strains, locus YMR307W, strain GAS1, active compounds read low 0.976 | S. cerevisiae deletion strains, locus YNL067W, strain RPL9B, active compounds read low 1.04 | S. cerevisiae deletion strains, locus YNL153C, strain GIM3, active compounds read low 1.04 | S. cerevisiae deletion strains, locus YNL183C, strain NPR1, active compounds read low 1.04 | S. cerevisiae deletion strains, locus YNL233W, strain BNI4, active compounds read low 1.04 | S. cerevisiae deletion strains, locus YNL250W, strain rad50, active compounds read low 0.989 | S. cerevisiae deletion strains, locus YNL271C, strain bni1, active compounds read low 0.998 | S. cerevisiae deletion strains, locus YNL298W, strain CLA4, active compounds read low 0.98 | S. cerevisiae deletion strains, locus YNL307C, strain MCK1, active compounds read low 0.994 | S. cerevisiae deletion strains, locus YNR052C, strain pop2, active compounds read low 0.995 | S. cerevisiae deletion strains, locus YOL012C, strain htz1 0.439 | S. cerevisiae deletion strains, locus YOL147C, strain pex11, active compounds read low 0.99 | S. cerevisiae deletion strains, locus YOR061W, strain CKA2, active compounds read low 1.01 | S. cerevisiae deletion strains, locus YOR069W, strain VPS5, active compounds read low 1.01 | S. cerevisiae deletion strains, locus YOR136W, strain idh2, active compounds read low 0.997 | S. cerevisiae deletion strains, locus YOR144C, strain elg1, active compounds read low 0.992 | S. cerevisiae deletion strains, locus YOR184W, strain ser1, active compounds read low 0.965 | S. cerevisiae deletion strains, locus YOR231W, strain MKK1, active compounds read low 1.07 | S. cerevisiae deletion strains, locus YOR316C, strain cot1, active compounds read low 1 | S. cerevisiae deletion strains, locus YPL055C, strain LGE1, active compounds read low 1.04 | S. cerevisiae deletion strains, locus YPL241C, strain CIN2, active compounds read low 0.998 | S. cerevisiae deletion strains, locus YPL256C, strain CLN2, active compounds read low 1.03 | S. cerevisiae deletion strains, locus YPR119W, strain clb2, active compounds read low 1 | S. cerevisiae deletion strains, locus YPR141C, strain kar3, active compounds read low 1.01 | S. cerevisiae deletion strains, locus YPR163C, strain tif3, active compounds read low 1.02 | S. cerevisiae deletion strains, locus YPR167C, strain met16, active compounds read low 1 | S. cerevisiae deletion strains, strain wtn01, active compounds read low 0.977 | S. cerevisiae strains, strain wild type, active compounds read low 1.01
